Measured values as given in PubChem BioAssay AID540299 (ICCB-Longwood Screening Facility, Harvard Medical School, 2011).
In all, about 100,000 compounds went through this assay and about 440 (0.44%) were called active. The sample holds actives, similar compounds and a random draw of the others, so the mix is not that of the screen. Cut-off read from the data, not from the text of the source: active = inhibition above about 21% (passing the limit was not always enough); inactive = the rest.

Biological target: 1,4-dihydroxy-2-naphthoyl-CoA synthase (Mycobacterium tuberculosis (strain ATCC 25618 / H37Rv)) (UniProt P9WNP5)
Sequence (P9WNP5 whole entry, looked up): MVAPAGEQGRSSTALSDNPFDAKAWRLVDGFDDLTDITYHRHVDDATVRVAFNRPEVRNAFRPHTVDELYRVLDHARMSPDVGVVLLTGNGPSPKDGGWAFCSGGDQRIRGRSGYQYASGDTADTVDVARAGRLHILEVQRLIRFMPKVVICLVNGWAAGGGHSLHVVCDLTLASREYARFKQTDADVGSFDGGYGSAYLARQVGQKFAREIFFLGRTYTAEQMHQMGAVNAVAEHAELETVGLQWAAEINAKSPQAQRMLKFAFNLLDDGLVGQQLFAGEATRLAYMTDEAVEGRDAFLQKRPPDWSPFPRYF
Experiment: M. tuberculosis MenB inhibitors, primary screen, biochemical, absorbance (AID 540299)
Conditions: MenB enzyme assay, absorbance read-out; stronger effect = higher value; concentration not given here

| SMILES | inhibition |
| --- | --- |
| CC1CCCCN1C(=O)c1ccc2ccccc2n1 (stereo unspecified) | -16.5% (inactive) |
| O=C1Nc2ccccc2S/C1=C\C(=O)N1CCc2ccccc2C1 | -6.55% (inactive) |
| CCCNC(=O)c1cc(C(C)C)on1 | -9.37% (inactive) |
| CN(Cn1nc(Nc2ccccc2F)sc1=S)C1CCCCC1 | 4.42% (inactive) |
| O=C(O)C1CC=CCC1C(=O)NCCc1ccccc1 (stereo unspecified) | 36% (active) |
| CCN(c1ccccc1)S(=O)(=O)c1cccc(C(=O)O)c1 | -9.9% (inactive) |
| COc1ccccc1COCC(O)CN1CCC(=O)CC1 (stereo unspecified) | -22.7% (inactive) |
| CC(C)[C@H](NC(N)=O)C(=O)Nc1ccc(Cl)c(Cl)c1 | -13.2% (inactive) |
| Cc1cccc(/N=c2\scc(-c3ccco3)n2-c2ccccc2)n1 | -26.2% (inactive) |
| CCn1c(SCc2cc(=O)n3ccsc3n2)nnc1-c1cccs1 | 9.46% (inactive) |
| CCN(CC)C(=O)N1CCc2cc(OC)c(OC)cc2C1c1cc2cc(C)ccc2n(C(=O)N(CC)CC)c1=O (stereo unspecified) | 4.68% (inactive) |
| O=S1(=O)CCC(NC2CCCCC2)C1 (stereo unspecified) | 49.9% (active) |
| S=C(NC1CCCCC1)NN1CCOCC1 | -1.62% (inactive) |
| COc1ccc(C2NNC(=S)S2)cc1 (stereo unspecified) | 1.67% (inactive) |
| N#CC(C#N)=Cc1ccc(OC(=O)c2cccs2)cc1 | 0.71% (inactive) |
| O=C(COc1ncnc2c1cnn2-c1ccccc1)N1CCc2ccccc21 | -28.4% (inactive) |
| O=C(O)C1C2C=CC(O2)C1C(=O)NCCc1cccc(Cl)c1 (stereo unspecified) | -14.4% (inactive) |
| CCOC(CSc1nnc2c3ccccc3n(CC)c2n1)OCC | -14% (inactive) |
| CCNS(=O)(=O)c1ccc(-c2cc(C)no2)s1 | -3.52% (inactive) |
| CN(C)c1ccc(C=Nc2cc(Br)c3c(c2)OCCO3)cc1 | 7.11% (inactive) |
| O=C(CC(NCCc1ccc(Cl)cc1)C(=O)O)c1ccc(Br)cc1 (stereo unspecified) | -5.44% (inactive) |
| CN1C(=O)C(S(=O)(=O)c2ccccc2)C2CC1(C)Oc1ccccc12 (stereo unspecified) | 11.3% (inactive) |

| SMILES | inhibition |
| --- | --- |
| CC(Oc1ccccc1)c1nn2c(-c3cccnc3)nnc2s1 (stereo unspecified) | -64.7% (inactive) |
| COc1ccc(-c2nc3sc(-c4ccc(OC)cc4)nc3s2)cc1 | 26.2% (active) |
| Cc1c(/C=C(\C#N)C(=O)Nc2nccs2)cc(C#N)n1C | 0.38% (inactive) |
| COc1cccc(-n2c(=S)sc3c(=O)n4[nH]c(=O)c5ccccc5c4nc32)c1 | -24.4% (inactive) |
| C=CCN(CC=C)C(=O)CSc1nnnn1-c1ccc(C)cc1C | -1.92% (inactive) |
| COc1ccc(-c2noc(CNC3CCCCC3)n2)cc1 | -2.19% (inactive) |
| CC(=O)NC1C(Oc2ccccc2)OC(CO)C(O)C1O (stereo unspecified) | -6.61% (inactive) |
| CCOC(=O)c1ccc(NC(=O)C(CC)Sc2nnc(C)n3c2cc2occc23)cc1 (stereo unspecified) | -38.3% (inactive) |
| COc1ccc(C(=O)NNc2nnc(C(C)(C)C)c(=O)n2N)cc1 | 1.4% (inactive) |
| N#Cc1nc(NC(=O)c2cc(-c3cccs3)nc3ccccc23)[nH]c1C#N | -0.59% (inactive) |
| CCO/C=N/c1c(C(=O)OCC)c2nc3ccccc3nc2n1Cc1ccccc1 | -29.7% (inactive) |
| CN1CCN(n2c(-c3ccc(Cl)cc3)csc2=Nc2ccccc2)CC1 | -4.88% (inactive) |
| CCN(c1ccccc1)S(=O)(=O)c1ccc(Sc2nnc(-c3cccs3)n2CC2CCCO2)nc1 (stereo unspecified) | -29.5% (inactive) |
| CC(NCCN1CCOCC1)C(=O)NC1CCCCC1 (stereo unspecified) | 35.5% (active) |
| CCOC(=O)c1[nH]cnc1C(=O)NC1CCCCC1 | -17.9% (inactive) |
| CCCc1ccc(OCCNC(C)=O)c(OC)c1 | 11.5% (inactive) |
| CC(C)c1cc(C(=O)O)on1 | 31.1% (active) |
| Cc1cc(C(=O)N2CCCC2)on1 | -1.16% (inactive) |
| CC(=O)N(Cc1cc2ccccc2[nH]c1=O)c1ccccc1 | -11.4% (inactive) |
| O=C(COC(=O)c1ccc(S(=O)(=O)N2CCOCC2)cc1)Nc1ncc(Cl)cc1Cl | 3.48% (inactive) |
| COc1ccc(N2CCN(C(=S)C3CCCCC3)CC2)cc1 | 1.7% (inactive) |
| Cc1ccccc1NC(=O)COC(=O)c1ccccc1 | 4.34% (inactive) |

| SMILES | inhibition |
| --- | --- |
| O=C(O)/C(=C/C(=O)c1ccccc1)Nc1ccc(OC(F)(F)F)cc1 | 32.1% (active) |
| O=C(c1cccs1)N1CCCn2c(SCc3ccccc3Cl)nnc21 | -21.4% (inactive) |
| O=C(c1nc(-c2ccc(Cl)cc2)n2c1CCCCC2)N1CCCCCC1 | -18.8% (inactive) |
| O/N=C(/c1ccccc1)c1ccccn1 | 17.8% (inactive) |
| O=C(O)/C(=C/C(=O)c1ccc(F)cc1)Nc1ccc2[nH]c(=O)[nH]c2c1 | -9.19% (inactive) |
| Cn1c(=O)c(=O)n(C)c2cc(N3CCCCC3)c(NS(=O)(=O)c3ccc(Br)s3)cc21 | -15.3% (inactive) |
| Fc1ccc(CNCc2ccccn2)cc1 | -6.84% (inactive) |
| COc1cccc2c(C)nc(NC3=NCN(CC4CCCO4)CN3)nc12 (stereo unspecified) | -8.02% (inactive) |
| C=CCSc1nnc(NC(=O)CSc2nc(C)cc(=O)[nH]2)s1 | -17% (inactive) |
| N#Cc1cc(Cl)c2c(c1)OCCO2 | -39.8% (inactive) |
| CCCC(=O)N1CCN(c2ccc(NC(=O)c3ccco3)cc2Cl)CC1 | 36.3% (active) |
| CCSc1nnc(C2CCN(CC(=O)Nc3ccc(N4CCCCCC4)cc3)CC2)n1C | -53.3% (inactive) |
| C1CCC(NC2CCCC2)C1 | -21.1% (inactive) |
| Cc1cccc(COC(=O)Nc2ccc(N3CCCCC3)cc2)c1 | -13.2% (inactive) |
| COc1cc(C(=O)Nc2ccc3nc(N4CCN(c5ncccn5)CC4)cc(C)c3c2)cc(OC)c1OC | 2.12% (inactive) |
| CC1CC(C)CN(C(=O)COC(=O)c2ccccc2NC(=O)c2ccco2)C1 (stereo unspecified) | 9.45% (inactive) |
| N#CSc1ccc(N2CCCCC2)cc1 | -10.6% (inactive) |
| CCc1ccc2[nH]c(=O)c(CN(Cc3ccco3)C(=O)c3ccccc3)cc2c1 | -39% (inactive) |
| CCOC(=O)c1c(NC(=O)c2cc(-n3cnnc3)ccc2Cl)sc2c1CCCC2 | -11.9% (inactive) |
| CCOC(=O)c1cnc2cc(C(F)(F)F)ccc2c1N1CCCCCC1 | -32.7% (inactive) |
| NS(=O)(=O)c1ccc(NC(=O)Cc2ccccc2F)cc1 | -21.5% (inactive) |
| C=COc1ccc(N)cc1 | -24.2% (inactive) |

| SMILES | inhibition |
| --- | --- |
| CCC(=O)c1c(O)ccc2c(C)cc(=O)oc12 | 2.91% (inactive) |
| CC(=O)Oc1ccc(N(C(C)=O)S(=O)(=O)c2ccc(Cl)cc2)cc1 | -5.01% (inactive) |
| CCO/C(C)=N\Oc1nc2nonc2nc1O/N=C(/C)OCC | 28.8% (active) |
| O=C(O)CSc1nnc(COc2ccc(Cl)cc2)n1-c1ccc(Br)cc1 | -31.3% (inactive) |
| CCN(CC)C(=O)COc1ccc(/C(C)=N/NC(=O)Cc2ccccc2)cc1 | -14.7% (inactive) |
| CNCC(O)CN1CCN(c2ccccc2OC)CC1 (stereo unspecified) | -10.5% (inactive) |
| CN1C(C(=O)NC2CCCC2)=CC(c2cccs2)=NS1(=O)=O | -18.8% (inactive) |
| C/C(=C\C(=O)c1ccccc1)Nc1cccc(O)c1 | -47% (inactive) |
| N#CCSc1ccccc1NC(=O)CN1CCc2sccc2C1c1cccs1 (stereo unspecified) | -20.8% (inactive) |
| CCN1C(=O)C2C(c3cccs3)NC(C)(C(=O)OC)C2C1=O (stereo unspecified) | 15.1% (inactive) |
| C/[N+]([O-])=C\c1ccc(-c2ccccc2)cc1 | -18.5% (inactive) |
| O=C(CCn1c(=O)c2cccn2c2ccc(F)cc21)NC1CCCCC1 | -14.7% (inactive) |
| O=C(NCCc1ccccc1)Nc1ccccc1 | 8.56% (inactive) |
| CN1C(=O)C(C(=O)O)C2CC1Oc1ccccc12 (stereo unspecified) | 34.4% (active) |
| Cc1cccc(C(=O)Nc2ccc(NC(=O)c3ccco3)cc2)c1 | -25.7% (inactive) |
| O=C(O)CC(c1ccccc1)c1cc(Cl)ccc1O (stereo unspecified) | 2.19% (inactive) |
| CN1C(=O)CS/C1=C\C(=O)c1cccs1 | -16.1% (inactive) |
| CCOC(=O)C1(Cc2ccc(O)cc2)NC(c2ccccc2F)C2C(=O)N(C)C(=O)C21 (stereo unspecified) | -10.9% (inactive) |
| Cc1cc(C)n(CC(O)CNCc2ccco2)n1 (stereo unspecified) | -21.2% (inactive) |
| COc1cc(C(=O)N2CCC(n3nnc4cc(F)ccc43)CC2)cc(OC)c1OC | -27.8% (inactive) |
| O=S(=O)(c1cccs1)N(c1ccccc1)C(F)F | 9.14% (inactive) |
| O=C(O)CSc1ccc2nnc(-c3ccc(F)cc3)n2n1 | -23.7% (inactive) |

| SMILES | inhibition |
| --- | --- |
| O=C1NC(c2cccc(F)c2)=N/C1=C/c1cc2c(cc1Cl)OCO2 | -89% (inactive) |
| COC(=O)c1ccc(NC(=O)C(C(C)C)N2C(=O)c3ccccc3C2=O)cc1 (stereo unspecified) | 0.235% (inactive) |
| COC(=O)Cc1cnc(NC(=O)CSc2nc(C(C)C)cc(=O)[nH]2)s1 | -54% (inactive) |
| COc1cc(S(=O)(=O)N2CCCCC2)ccc1N=Cc1c(C)[nH]n(-c2ccccc2)c1=O | -6.35% (inactive) |
| COC(=O)c1ccccc1S(=O)(=O)N1CCC(C(=O)OCC(=O)Nc2ccccc2F)CC1 | -9.07% (inactive) |
| O=c1c(O)coc(CO)c1C(Nc1ccccn1)c1ccccc1O (stereo unspecified) | -8.94% (inactive) |
| COC(=O)c1ccccc1NC(=O)C1CCN(S(=O)(=O)c2ccc(OC)c(OC)c2)CC1 | -4.4% (inactive) |
| COc1cc(OC)c(NC(=O)C2CCCN(S(=O)(=O)c3ccc4c(c3)oc(=O)n4C)C2)cc1Cl (stereo unspecified) | -18.8% (inactive) |
| COc1ccc(S(N)(=O)=O)cc1C(=O)OC1CCCCC1=O (stereo unspecified) | -12.8% (inactive) |
| O=C(CN1CCCCC1)N1N=C(c2cccs2)CC1c1ccc(O)cc1 (stereo unspecified) | -15.9% (inactive) |
| COc1ccc(CNCC(O)c2nnn(C)n2)cc1OC (stereo unspecified) | -32.7% (inactive) |
| Cc1cc(NC(=O)COC(=O)C2CSC3(C)CCC(=O)N23)no1 (stereo unspecified) | -17% (inactive) |
| CCCC1(C(=O)OC)NC(c2ccco2)C2C(=O)N(C)C(=O)C21 (stereo unspecified) | 29.6% (active) |
| O=C1CC2NCCc3cccc1c32 (stereo unspecified) | -9.34% (inactive) |
| C=CCn1c(=NC(C)=O)sc2cc(F)ccc21 | -10.2% (inactive) |
| COc1ccc(OCC(=O)N2CCC(C(N)=O)CC2)cc1 | -7.08% (inactive) |
| COc1ccc(OCCNS(=O)(=O)Cc2ccccc2)cc1 | -18.2% (inactive) |
| O=C(Cn1cnc2ccccc2c1=O)NCCSCc1ccco1 | -21.3% (inactive) |
